According to ChEMBL document CHEMBL1157539, “Thousands of chemical starting points for antimalarial lead identification” (Nature, 2010):

Experiments:
Type in all cases: functional
Plasmodium falciparum [1] = experiment: GSK_TCMDC: Inhibition of Plasmodium falciparum 3D7 in whole red blood cells, using parasite LDH activity as an index of growth. Test compounds present at 2uM
Plasmodium falciparum [2] = experiment: GSK_TCMDC: Inhibition of Plasmodium falciparum Dd2 in whole red blood cells, using parasite LDH activity as an index of growth. Test compounds present at 2uM
HepG2 = experiment: GSK_TCMDC: Percent inhibition of human HepG2 cell line. Test compounds present at 10uM.

Cc1ccc(NC(=O)NC2CCN(c3ccnc4ccccc34)CC2)cc1.O=C(O)C(F)(F)F
Inhibition (Plasmodium falciparum [1]): 97%
Inhibition (Plasmodium falciparum [2]): 52%
Inhibition (HepG2): 21%

COc1ccc(-c2cc(-c3nc4cc(C(=O)N5CCOCC5)ccc4[nH]3)c(=O)n(C)c2)cc1OC.O=C(O)C(F)(F)F
Inhibition (Plasmodium falciparum [1]): 93%
Inhibition (Plasmodium falciparum [2]): 95%
Inhibition (HepG2): 6%

O=C(NCCCCCN1CCC(c2c[nH]c3ccccc23)CC1)Nc1ccc(Br)cc1
Inhibition (Plasmodium falciparum [1]): 91%
Inhibition (Plasmodium falciparum [2]): 0%
Inhibition (HepG2): 24%

CCCC(C)c1cnc2nc(N)nc(N)c2c1C (stereo not drawn)
Inhibition (Plasmodium falciparum [1]): 95%
Inhibition (Plasmodium falciparum [2]): 1%
Inhibition (HepG2): 67%

Cl.O=C(Nc1ccccc1)c1cccc(Nc2nccc(Nc3ccc(Oc4ccccc4)cc3)n2)c1
Inhibition (Plasmodium falciparum [1]): 98%
Inhibition (Plasmodium falciparum [2]): 11%
Inhibition (HepG2): 6%

COc1ccc(CNC2CCN(C)CC2)cc1-c1ccc(S(=O)(=O)NCCc2ccccn2)s1.O=C(O)C(F)(F)F
Inhibition (Plasmodium falciparum [1]): 100%
Inhibition (Plasmodium falciparum [2]): 12%
Inhibition (HepG2): 6%

O=C1NC(c2ccccc2)C2(CCN(CC(O)COc3cccc4ncccc34)CC2)O1 (stereo not drawn)
Inhibition (Plasmodium falciparum [1]): 92%
Inhibition (Plasmodium falciparum [2]): 95%
Inhibition (HepG2): 5%

CCNc1cc(C(=O)N[C@@H](Cc2ccccc2)[C@H](O)CNC2(CC)CC2)cc(N2CCCCS2(=O)=O)c1.Cl
Inhibition (Plasmodium falciparum [1]): 97%
Inhibition (Plasmodium falciparum [2]): 94%
Inhibition (HepG2): 59%

CC(=O)Nc1ccc(CN2CCN(C(c3ccc(F)cc3)c3ccc(F)cc3)CC2)cc1
Inhibition (Plasmodium falciparum [1]): 93%
Inhibition (Plasmodium falciparum [2]): 79%
Inhibition (HepG2): 4%

Fc1ccc2[nH]c(-c3ccc(-c4ccc(CNCCc5ccncc5)cc4)cc3)nc2c1.O=C(O)C(F)(F)F
Inhibition (Plasmodium falciparum [1]): 100%
Inhibition (Plasmodium falciparum [2]): 97%
Inhibition (HepG2): 23%

COc1ccc(NC(=O)[C@H](CC(C)C)Nc2cc(C)nc(Nc3ccccc3)n2)cc1.O=C(O)C(F)(F)F
Inhibition (Plasmodium falciparum [1]): 100%
Inhibition (Plasmodium falciparum [2]): 92%
Inhibition (HepG2): 25%

Cc1cc2nc(-c3ccc(C(=O)NCCCc4ccccc4)cc3)[nH]c2cc1C
Inhibition (Plasmodium falciparum [1]): 91%
Inhibition (Plasmodium falciparum [2]): 5%
Inhibition (HepG2): 7%

Cc1ccccc1OCC(=O)Nc1ccc(-c2nc3cc4ccccc4cc3[nH]2)cc1
Inhibition (Plasmodium falciparum [1]): 100%
Inhibition (Plasmodium falciparum [2]): 51%
Inhibition (HepG2): 24%

CN1CCN(c2ccnc3ccc(NC(=O)Nc4ccc(-c5ccncc5)c(C#N)c4)cc23)CC1
Inhibition (Plasmodium falciparum [1]): 100%
Inhibition (Plasmodium falciparum [2]): 99%
Inhibition (HepG2): 32%

COc1ccc2c(NN=Cc3cccnc3)ccnc2c1
Inhibition (Plasmodium falciparum [1]): 97%
Inhibition (Plasmodium falciparum [2]): 26%
Inhibition (HepG2): 3%

CCn1c(Sc2ccc(C#N)c([N+](=O)[O-])c2)nnc1-c1cc(OC)cc(OC)c1
Inhibition (Plasmodium falciparum [1]): 93%
Inhibition (Plasmodium falciparum [2]): 82%
Inhibition (HepG2): 7%

CS(=O)(=O)CCNCc1cccc(-c2cc3c(Nc4ccc(OCc5ccccc5)cc4)ncnc3cn2)c1.Cl
Inhibition (Plasmodium falciparum [1]): 100%
Inhibition (Plasmodium falciparum [2]): 26%
Inhibition (HepG2): 3%

CCCCCCCCCc1c(C)[nH]c2ccccc2c1=O
Inhibition (Plasmodium falciparum [1]): 97%
Inhibition (Plasmodium falciparum [2]): 96%
Inhibition (HepG2): 0%

O=C(NCc1ccc(F)cc1)c1ccc(N2CCN(c3ccncc3)CC2)cn1.O=C(O)C(F)(F)F
Inhibition (Plasmodium falciparum [1]): 98%
Inhibition (Plasmodium falciparum [2]): 81%
Inhibition (HepG2): 7%

CC(=O)Nc1csc(-c2cnc(/C=C(\C)C[C@@H]3OC[C@H](C[C@@H]4O[C@H]4[C@@H](C)[C@H](C)O)[C@@H](O)[C@H]3O)o2)c1
Inhibition (Plasmodium falciparum [1]): 94%
Inhibition (Plasmodium falciparum [2]): 8%
Inhibition (HepG2): 1%

Br.CCOCc1cn(CC(=O)c2ccc(-c3ccccc3)cc2)c(C)nc1=N
Inhibition (Plasmodium falciparum [1]): 93%
Inhibition (Plasmodium falciparum [2]): 72%
Inhibition (HepG2): 13%

CCCc1cc(Cc2cnc(N)nc2N)cc(CCC)c1OC.Cl
Inhibition (Plasmodium falciparum [1]): 92%
Inhibition (Plasmodium falciparum [2]): 1%
Inhibition (HepG2): 18%

Cl.O=C1c2ccccc2CN1CCCN1CCC(Oc2ccc(F)cc2)CC1
Inhibition (Plasmodium falciparum [1]): 97%
Inhibition (Plasmodium falciparum [2]): 1%
Inhibition (HepG2): 14%

Cc1nc(NC(=N)N)nc2cc3c(cc12)CCC3.Cl
Inhibition (Plasmodium falciparum [1]): 90%
Inhibition (Plasmodium falciparum [2]): 58%
Inhibition (HepG2): 17%

CC1(C)N=C(N)N=C(N)N1c1ccc([N+](=O)[O-])cc1.Cl
Inhibition (Plasmodium falciparum [1]): 93%
Inhibition (Plasmodium falciparum [2]): 1%
Inhibition (HepG2): 3%

Cc1cnc(-c2ccc(NC(=O)c3coc4ccc(N5CC(C)N(C)C(C)C5)cc34)cc2)o1.Cl (stereo not drawn)
Inhibition (Plasmodium falciparum [1]): 96%
Inhibition (Plasmodium falciparum [2]): 39%
Inhibition (HepG2): 18%
